The entries come from a sample that favours hits as a whole.
LmPK inh – qHTS Assay for Inhibitors of Leishmania Mexicana Pyruvate Kinase (LmPK) | 290,000 compounds, 0.37% hits | purified LmPK, Kinase-Glo ATP luminescence, 1 h | Potency, µM (series often up to 57.5 µM), usual class: inhibitors | AID 1721, 2009
Target sequence (Q27686 whole entry, looked up): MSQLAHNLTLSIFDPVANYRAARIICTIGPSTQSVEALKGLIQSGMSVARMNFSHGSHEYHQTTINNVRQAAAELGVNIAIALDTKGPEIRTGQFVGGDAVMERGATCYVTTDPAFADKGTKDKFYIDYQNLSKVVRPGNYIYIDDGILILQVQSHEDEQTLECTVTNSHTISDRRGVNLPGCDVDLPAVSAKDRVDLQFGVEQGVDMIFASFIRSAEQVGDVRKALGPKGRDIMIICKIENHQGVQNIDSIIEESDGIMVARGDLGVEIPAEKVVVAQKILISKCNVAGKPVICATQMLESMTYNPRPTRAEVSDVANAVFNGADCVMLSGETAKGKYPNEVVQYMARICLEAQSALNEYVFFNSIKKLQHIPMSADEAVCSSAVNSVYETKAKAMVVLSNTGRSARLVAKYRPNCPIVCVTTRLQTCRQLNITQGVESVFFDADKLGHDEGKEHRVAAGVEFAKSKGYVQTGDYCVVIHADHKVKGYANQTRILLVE
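0.1 nM LmPK, 0.5 mM PEP, 0.1 mM ADP; 50 mM imidazole pH 7.2, 7 mM MgCl2, 50 mM KCl; 1 h RT. Kinase-Glo luminescence readout, normalized to no-enzyme (full inhibition) and uninhibited wells.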
RE007 growth inh – qHTS Assay for Inhibitors of the HIV-1 protein Vpr; S. pombe RE007 Vpr strain, BacTiter-Glo ATP luminescence, 24 h; Potency, µM (highest dose often 92.2 µM), usual class: inhibitors; 360,000 compounds, 0.21% hits; active means well fitted falling curve with a large enough effect; inconclusive means small, poorly fitted or top-dose-only effect; inactive means no such curve, though single readings can be large or run the other way; further: nearly all actives have a fitted effect of over 50% in size
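Fission yeast RE007 carrying one integrated HIV-1 vpr copy, seeded at OD 0.01 in PMG+AL medium with 23 nL pinned compound. Grown 24 h at 30 degrees; viability read by BacTiter-Glo luminescence after 5 min.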
Tb PYK inh – qHTS of Trypanosoma Brucei Inhibitors; pyruvate kinase (Trypanosoma brucei), Q57TT1; AID 624173, 2012; TbPYK enzyme, Kinase-Glo Plus ATP luminescence, 45 min; Potency, µM (titrated, usually from 76.8 µM), most hits filed as inhibitors; 410,000 compounds, 0.12% hits; further: nearly all actives have a fitted effect of over 50% in size
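Screened from lowest to highest concentration, compounds were pinned into TbPYK/substrate mixtures, and ADP (130 uM final) was added. Plates sat at room temperature for 45 min prior to Kinase-Glo Plus detection by luminescence.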
FBPA Giardia inh – qHTS Assay for Inhibitors of Fructose-1,6-bisphosphate Aldolase from Giardia Lamblia | purified Giardia FBPA | Potency, µM (top dose mostly 59.6 µM), most hits filed as inhibitors | 290,000 compounds, 0.71% hits | AID 2451, 2010; further: nearly all actives have a fitted effect of over 55% in size
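Giardia FBPA (40 nM reagent) was preincubated 10 min at RT with compound (up to 57.5 uM final), then substrate plus GAPDH/TPI/NAD/arsenate coupling system with diaphorase/resazurin was added; resorufin fluorescence (525/598 nm) was read after 20 min.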
Shiga toxin inh – A qHTS for Small Molecule Inhibitors of Shiga Toxin. 290,000 compounds, 9.2% hits. inhibition, % at 38.7 µM. Vero cells, Shiga toxin protein synthesis inhibition reporter; in the data active means inhibition mostly above about 28%, no sharp cut-off; inactive means mostly below about 43%
CHX counter-1 – Cycloheximide Counterscreen for Small Molecule Inhibitors of Shiga Toxin; 300,000 compounds, 12% hits; cell reporter, cycloheximide protein synthesis inhibition counterscreen; max response, %; AID 2314, 2010; in the data active means max response mostly above about 13%, no sharp cut-off; inactive means mostly below about 14%; further: read at 38.3 µM for the half of the compounds with a filed dose
CHX counter-2 – Cycloheximide Counterscreen for Small Molecule Inhibitors of Shiga Toxin (Confirmatory) | shares compounds with Shiga toxin inh | Cycloheximide counterscreen, protein synthesis reporter, Shiga toxin assay | Potency, µM (highest dose often 38.3 µM), actives largely listed as activators | 510 compounds, 3% hits | AID 2318, 2010; calls by dose curve
Numbers stand for hits; 0 = inactive; ? = inconclusive; - = no result given; [ ] = dose if it differs, or a comment. Unless noted, the call rests on the fitted dose curve; in most records, active means well fitted curve in the direction sought with a large enough effect; inconclusive means small, poorly fitted or top-dose-only effect, or another doubt; inactive means no such curve, though single readings can be large; an effect the other way counts as inactive or inconclusive.

SMILES	LmPK inh	RE007 growth inh	Tb PYK inh	FBPA Giardia inh	Shiga toxin inh	CHX counter-1	CHX counter-2
CCc1ccccc1NC(=O)Cn1nnc(-c2cccs2)n1	0	0	0	0	48.5	0	0
CCS(=O)(=O)N1Cc2ccccc2CC1C(=O)Nc1nnc(C2CC2)s1 (stereo not given)	0	0	0	0	0	0	-
COc1ccc2oc(=O)c(C(=O)NCc3ccccc3)cc2c1	0	0	0	0	0	0	-
CCCn1nnc(NC(=O)COc2ccc(C3CCCCC3)cc2)n1	0	0	0	0	75.4	0	0
C=CCC(C)(O)c1cccc(Br)c1 (stereo not given)	-	-	-	0	-	-	-
COc1ccccc1CN(C)S(=O)(=O)c1cccs1	0	0	0	0	68.6	0	0
COc1cccc(CNCCSc2nnnn2C)c1OCc1ccc(Cl)cc1	-	-	0	-	-	-	-
CCOC(=O)Cc1ccc(NC(=O)Nc2nnc(N3CCCCC3C)s2)cc1 (stereo not given)	-	-	0	-	-	-	-
O=C(NCCc1c[nH]c2ccccc12)C(F)(F)F	0	0	0	0	43.4	0	0
Cc1ccc2c(c1)N(CC(=O)N1CCCC1)C(=O)CO2	0	0	0	0	34.6	0	0
Cc1cc(OCC(=O)NCc2ccccn2)cc(C)c1Br	0	0	0	0	47.1	0	0
Cc1ccc([N+](=O)[O-])cc1NC(=O)CSc1nncn1-c1ccccn1	0	0	0	0	98.2	0	0
CCOC(=O)c1[nH]c(C)c(CCC(=O)N2CCN(c3ccc(OC)cc3)CC2)c1C	-	-	0	-	-	-	-
COC(=O)c1ccc(-c2ncc(-c3cccc4ccccc34)o2)cc1	0	0	0	0	33.9	0	10µM
Cc1cccc(N2CCN(CCCNC(=O)Cn3ncc4c([nH]c5ccccc54)c3=O)CC2C)c1 (stereo not given)	-	-	0	-	-	-	-
C=CCOC(=O)NC(c1ccc(F)c(F)c1)C(C(C)=O)C(=O)OC (stereo not given)	-	-	-	0	-	-	-
O=C1CCCc2c1[nH]c1ccccc21	0	0	0	0	0	0	-
O=C(C1CCCCC1)N(Cc1cccnc1)c1nc2c(F)cc(F)cc2s1	-	-	0[15.4 µM]	-	-	-	-
CCCCCC(O)/C=C/C=C\CCCCCCCC(=O)O (stereo not given)	-	-	-	0	-	-	-
COc1ccc(CCn2c(=O)c3cccnc3n(CC(=O)Nc3ccc(C)c(F)c3)c2=O)cc1OC	-	-	0	-	-	-	-
Cc1c(Cl)cccc1NC(=O)NCCOCCn1c(=O)oc2ccccc21	-	-	0	-	-	-	-
O=C(CSCc1ccccc1)N1CCN(C(=O)c2ccco2)CC1	0	0	0	0	45.9	0	?
CSc1nc(C)c2cc(C)oc2n1	0	0	0	0	70.8	0	0
CC(C)NC(=O)N1[C@H](c2cccs2)[C@@H](C)C(=O)[C@@H](C)[C@@H]1c1cccs1	-	-	0	-	-	-	-
Cc1ccc(C)n1-c1ccc(NC(=O)c2ccccc2)cc1	0	0	0	0	32.2	0	?
SMILES	LmPK inh	RE007 growth inh	Tb PYK inh	FBPA Giardia inh	Shiga toxin inh	CHX counter-1	CHX counter-2
CCOc1ccc(CCNC(=O)c2ccc3nc(N4CCC(C)CC4)sc3c2)cc1OCC	-	-	0	-	-	-	-
CCc1ccc(S(=O)(=O)c2c(C(=O)c3ccc(C)c(C)c3)cnc3ccccc23)cc1	-	-	0	-	-	-	-
CCNc1nc(N)nc(Oc2ccc(OCC(=O)OC)nn2)n1	-	-	0	-	-	-	-
Cc1cnc(NC(=O)c2c(Cl)cnn2C)s1	0	0	0	-	39.7	0	0
COc1ccc(C)cc1NC(=O)c1ccc2nc(Cc3ccccc3)oc2c1	-	-	0	-	-	-	-
c1cc2c(cc1Cn1cnnn1)OCO2	0	0	0	0	158.3	0	0
CC(=O)N1CCCc2ccc(NC(=O)c3ccc(OC(C)C)cc3)cc21	-	-	0	-	-	-	-
Clc1nssc1=Nc1ccc(Br)cc1	0	?	?	?	59.0	0	0
COC(=O)c1c(NS(C)(=O)=O)sc2c1CCCC2	0	0	0	0	28.4	0	0
O=C(Nc1ccc(Cl)cc1)C1CCN(C(=O)c2cccs2)CC1	0	0	0	0	103.9	0	0
O=C(/C=C/Nc1cccc(C(F)(F)F)c1)C(F)(F)F	0	0	0	0	0	0	-
C=CCOC(=O)C1=C(C)OC(N)=C(C(=O)OCC)C12C(=O)N(CC(N)=O)c1ccccc12 (stereo not given)	0	0	0	0[12.9 µM]	33.2	0	0
C[C@@H](c1ccccc1)N1C(=O)[C@H]2[C@H]3[C@H](O)[C@H](O)C/C(=N/OCc4ccccc4)[C@@H]3CC[C@@H]2C1=O	-	-	-	0[12.9 µM]	-	-	-
Cc1cccc(NC(=O)CN2c3ccccc3S(=O)(=O)c3ccccc32)c1C	-	-	0	-	-	-	-
CCOc1ccc(CN2CCN(Cc3cc4ccccc4o3)CC2CCO)cc1 (stereo not given)	0	0	0	0	-	0	0
COc1cccc2cc(C(=O)N(Cc3ccccc3)CC3CCCO3)c(=O)oc12 (stereo not given)	0	0	0	0	0	0	-
CCOC(=O)N1CCN(C(=O)Nc2ccc3nc(C)c(C)nc3c2)CC1	0	0	0	0	136.4	0	0
CNC(=O)c1cccn(Cc2ccc(C(F)(F)F)cc2)c1=O	0	0	0	0	26.3	0	0
CC(C)C[C@@H](CC(=O)N[C@@H](CCC(=O)O)CC(=O)O)NC(=O)[C@@H]1CCCC[C@H]1NC(=O)C[C@@H](NC(=O)C[C@H](CO)NC(=O)[C@@H]1CNCC[C@H]1N)C(C)C	-	-	-	0	-	-	-
O=C(NCc1ccco1)c1noc2c1CCCC2	0	?	0	0	41.9	0	?
O=c1[nH]nc(CNc2ccc(C(F)(F)F)cc2)c2ccccc12	0	0	0	0	29.4	0	?
CC(=O)Nc1cccc(N(C)S(C)(=O)=O)c1	0	0	?	0	0	0	-
CCOc1ccc(-c2nonc2NC(=O)c2ccc(C)cc2)cc1OCC	-	-	0	-	-	-	-
CC1CN(S(=O)(=O)c2cccc(-c3cn4cccnc4n3)c2)CC(C)O1 (stereo not given)	0	-	-	0	0	0	-
Cc1ccc(NC2=NCC(=O)N2C2CCCC2)cc1	0	0	0	0	57.9	0	0
SMILES	LmPK inh	RE007 growth inh	Tb PYK inh	FBPA Giardia inh	Shiga toxin inh	CHX counter-1	CHX counter-2
CC(C)CN1CC[C@@]2(CCCN(S(=O)(=O)c3ccccc3)C2)C1	-	-	0	0	-	-	-
COc1ccc(C(=O)NC2CCCCCC2)cc1S(=O)(=O)N1CCCC1	0	0	0	0	0	0	-
Cc1cccc(C(=O)NC(NCCc2ccccc2)C(Cl)(Cl)Cl)c1 (stereo not given)	0	0	0	0	108.6	0	0
Cc1cc(C)nc(SCC(=O)Nc2cc(C)on2)n1	0	0	0	0	119.1	0	0
COc1cc(OC)cc(-n2nc(C(=O)N3CC(C)CC(C)C3)c3ccccc3c2=O)c1 (stereo not given)	0	0	0	0	23.2	0	0
Cc1cc(Cl)ccc1NC(=O)CN1CCC(C(O)(c2ccccc2)c2ccccc2)CC1	0	0	0	0	122.3	0	0
